From PMC4552634, “A New Set of Chemical Starting Points with Plasmodium falciparum Transmission-Blocking Potential for Antimalarial Drug Discovery” (PLoS ONE, 2015)
Where two headings read alike, the source gives them in different places. The whole screen tested about 13,000 compounds, of which about 3,200 (25%) showed an effect of 50% or more. This is one part of the list.

Test system: P. falciparum stage V gametocytes
Set-up: BacTiter-Glo ATP luminescence viability of purified stage V gametocytes in 384-well plates, per cent inhibition versus DMSO
Details: 48 h, 5 µM, inhibitor

SMILES | % Inhibition [%] | % Inhibition (% Inhibition) [%]
c1ccc(C23N=C(Nc4nc5ccccc5[nH]4)NC2(c2ccccc2)NC(Nc2nc4ccccc4[nH]2)=N3)cc1 (stereo not drawn) [TCMDC-139082] | -85.59 | –
COc1ccc(-c2ccc(NC(=O)c3cccc(C#N)c3)cc2)cc1CN1CCNCC1 [TCMDC-132530] | -2.653 | –
Cc1nc2ccc3ccc(CNc4ccc(C#N)cc4)cc3c2c(=O)[nH]1 [TCMDC-137846] | -36.65 | –
S=C(NCCc1ccc(Cl)cc1)NC1CCC(CN2CCC(c3c[nH]c4ccccc34)CC2)CC1 (stereo not drawn) [TCMDC-140201] | – | 56.68
O=C(Nc1ccccc1)N(Cc1cccc(-c2cccc(CNCc3ccc4c(c3)OCO4)c2)c1)C1CCN(Cc2ccccc2)CC1 [TCMDC-140590] | 57.66 | –
CCCCCCCN(Cc1ccc(OC(C)(C)C(=O)OCC)cc1)C(=O)Nc1ccccc1OC(F)(F)F [TCMDC-131918] | 45.53 | –
CCCCCC(C)N=C(Nc1ccc(C#N)cc1O)Nc1ccccc1Br (stereo not drawn) [TCMDC-140129] | -25.57 | –
C=C(C)C1CC=C(CN2CCC(N3CCc4cc(NC(=O)c5cc(C)on5)ccc43)C2)CC1 (stereo not drawn) [TCMDC-135089] | 10.83 | –
c1ccc(Nc2nc(-c3ccccn3)cs2)nc1 [TCMDC-124275] | 108.4 | –
CC(C)CCN1CCC(Oc2ccc(NC(=O)c3ccco3)cc2Cl)CC1 [TCMDC-133976] | 100.7 | –
COc1cc2ccccc2cc1CCNCCCCNCCc1cc2ccccc2cc1OC [TCMDC-137944] | 108 | –
Nc1nc(N)c2c(ccc3[nH]c(-c4ccccc4Cl)nc32)n1 [TCMDC-137840] | 117.2 | –
Cc1nc(-c2ccc(-c3ccc(C(=O)Nc4ccc(-n5ccnc5)c(N5CCN(C)CC5)c4)cc3)c(C)c2)no1 [TCMDC-131988] | 33.17 | –
C[C@H](Cc1ccc(CCc2ccc(C[C@@H](C)NC[C@H](O)c3cccc(Cl)c3)cc2)cc1)NC[C@H](O)c1cccc(Cl)c1 [TCMDC-131551] | 114.3 | –
O=C(NCCN1CCCc2ccccc21)C1CCN(c2nc(-c3ccc(Cl)cc3)no2)CC1 [TCMDC-125165] | 5.616 | –
C(=N\Nc1nccc2sc(-c3ccccc3)cc12)/c1cccnc1 [TCMDC-135190] | -94.18 | –
CCC[C@@H]([C@@H](CC1CCCCC1)C(=O)N[C@H](C(=O)Nc1nccs1)[C@@H](C)OCc1ccccc1)N(O)C=O [TCMDC-138051] | -19.92 | –
O=C(NC(NC(=S)Nc1ccc([N+](=O)[O-])cc1)C(Cl)(Cl)Cl)c1cccc(Cl)c1 (stereo not drawn) [TCMDC-124130] | -46.64 | –
O=C(Nc1ccc(-c2cccc(-c3nc4ccccc4[nH]3)c2)cc1)NC1CC1c1ccccc1 (stereo not drawn) [TCMDC-133257] | -13.71 | –
Cc1c(C2CCN(CCCCNC(=O)c3ccc(-c4ccc(C#N)cc4)cc3)CC2)c2ccccc2n1CCO [TCMDC-138815] | -16.09 | –
O=C(NC1CCCCN(Cc2ccccc2O)C1)c1cc(F)cc(F)c1 (stereo not drawn) [TCMDC-141742] | 24.3 | –
O=C(NCc1cccs1)[C@H](Cc1ccccc1)Nc1ccnc(NCC2CCCCC2)n1 [TCMDC-134708] | -6.926 | –
CC(C)CN1C(=O)c2ccccc2C(C(=O)Nc2cccc(C#N)c2)C1c1cccs1 (stereo not drawn) [TCMDC-124758] | 44.13 | –

SMILES | % Inhibition [%] | % Inhibition (% Inhibition) [%]
c1ccc2c(NCCCCCCCCNc3ccnc4ccccc34)ccnc2c1 [TCMDC-137751] | 124.8 | –
c1cc(CNCC2CCCO2)cc(-c2csc(-c3nc4ccccc4[nH]3)c2)c1 (stereo not drawn) [TCMDC-133108] | -15.46 | –
CCN(CC)CCCCNc1cc(-c2[nH]c(-c3c(Cl)cccc3Cl)nc2-c2ccc3cc(OC)ccc3c2)ccn1 [TCMDC-141249] | 85.02 | –
O=C(NC(c1ccc(Cl)cc1)c1ccc2cccnc2c1O)c1ccccc1 (stereo not drawn) [TCMDC-123829] | -93.03 | –
CC=CC(=O)N1CCN(c2nccc(-c3ccc(C(C)(C)C)cc3)n2)CC1 [TCMDC-124777] | 7.647 | –
COc1ccc2c(c1)c(C1CCN(CCCCNC(=O)c3ccc(-c4ccc(C(F)(F)F)cc4)cc3)CC1)cn2C(C)C [TCMDC-138801] | 16.06 | –
CC(C)N=C(N)NN=Cc1ccc(Cl)c(Cl)c1 [TCMDC-138131] | -38.45 | –
O=C(Nc1ccc(OC2CCN(Cc3ccccc3)C2)c(Cl)c1)c1ccco1 (stereo not drawn) [TCMDC-133971] | 37.01 | –
NC1=NC(Cc2ccccc2)(c2ccncc2)C(=O)N1CCCc1ccccc1 (stereo not drawn) [TCMDC-136557] | 2.084 | –
CCN(CC)CCCN1CCN(C(=O)c2cccc(-c3noc(C(F)(F)F)n3)c2)CC1 [TCMDC-132421] | -5.247 | –
CCCCCN1CCCC(NS(=O)(=O)c2ccc(C(=O)Nc3ccc(C(F)(F)F)cc3)cc2)C1 (stereo not drawn) [TCMDC-133677] | 16.66 | –
Cc1ccc(NC(=O)c2ccc3nccnc3c2)cc1OC1CCN(Cc2ccc(F)cc2)CC1 [TCMDC-133748] | -13.13 | –
CC(NC(C)c1cccc(Cl)c1)C(=O)Nc1cc(C(F)(F)F)ccc1N1CCOCC1 (stereo not drawn) [TCMDC-125061] | -33.15 | –
CCc1cc(NC2CCN(C)CC2)nc(Nc2ccc(C)cc2)n1 [TCMDC-133996] | 57.8 | –
COc1cc2cc(C(=O)Nc3ccccc3)c(N)nc2cc1OC [TCMDC-123992] | 12.69 | –
COc1cc(C=CC(=O)N2CCN(Cc3cccc(C)c3)CC2)ccc1OCc1c(C)noc1C [TCMDC-125249] | 23.84 | –
Cc1cccc(NC(c2cccs2)c2c(NC(=O)c3ccccc3)sc(C)c2C)n1 (stereo not drawn) [TCMDC-124747] | -63.38 | –
Cc1cccc(C)c1N1CCN(C2CCC(NC(=O)c3cc4ccccc4[nH]3)CC2)CC1 (stereo not drawn) [TCMDC-132890] | -33.12 | –
S=C(NCCc1ccc(Cl)cc1)NC1CCC(CN2CCC(c3c[nH]c4ccccc34)CC2)CC1 (stereo not drawn) [TCMDC-140183] | – | 98.47
CC(C)COc1cc(C(=O)Nc2cnc3ccccc3c2)ccc1[N+](=O)[O-] [TCMDC-139142] | 13.84 | –
CN1CCN(c2nsc3ccc(-c4ccc(OCCN5CCCC5)cc4)cc23)CC1 [TCMDC-133436] | 111.5 | –
Nc1ncnc2nc(-c3ccc(F)cc3)cc(-c3ccc(NC(=O)c4ccccc4)cc3)c12 [TCMDC-134854] | -13.72 | –
CC[C@H]1CN2CC[C@H]1C[C@H]2[C@H](O)c1cc(-c2ccc(OC(F)(F)F)cc2)nc2ccc(OC)cc12 [TCMDC-141214] | 67.8 | –

SMILES | % Inhibition [%] | % Inhibition (% Inhibition) [%]
Nc1nc(N)c2c(Sc3ccc(F)cc3)cccc2n1 [TCMDC-137179] | 36.57 | –
Cc1ccccc1N1CCN(c2ncc(C(=O)NC3CC3)cc2Cl)CC1 [TCMDC-134602] | 6.226 | –
CN1CCC(Oc2ccc(NC(=O)c3ccc4c(=O)n(Cc5ccccc5)cnc4c3)cc2Cl)CC1 [TCMDC-132373] | -13.59 | –
CN1CCN(c2ccnc3ccc(NC(=O)N(C)c4ccc(Cl)c(Cl)c4)cc23)CC1 [TCMDC-139453] | 8.724 | –
CN1CCN(CCCN(Cc2ccc(-c3cccc(CNC4CCCC4)c3)cc2)C(=O)/C=C/c2ccccc2)CC1 [TCMDC-140547] | 114.1 | –
c1cncc(-c2cc(N3CCCCC3)nc(-c3ccncc3)n2)c1 [TCMDC-125594] | 3.34 | –
O=C(Nc1cccc(CN2CCCN(Cc3ccc(F)cc3)CC2)c1)c1cc2ccccc2s1 [TCMDC-141876] | 71.77 | –
CCN(CC)Cc1cc(Nc2ccnc3cc(Cl)ccc23)ccc1O [TCMDC-123932] | -15.23 | –
CS(=O)(=O)c1ccc(-c2cnc(N)c(-c3cccc(CO)c3)c2)cc1 [TCMDC-133352] | 33.58 | –
CNC(=O)c1cnc(Nc2ccc(OCC(O)CN(C)C)cc2)nc1Nc1cccc(OC)c1 (stereo not drawn) [TCMDC-141387] | 95.62 | –
COC(=O)C(C)(C)Cc1c(SC(C)(C)C)c2cc(C(C)C)ccc2n1Cc1ccc(Cl)cc1 [TCMDC-131973] | 5.735 | –
COc1ccc(NC(=O)C2c3ccccc3C(=O)N(C3CCCC3)C2c2cccs2)cc1 (stereo not drawn) [TCMDC-125287] | 90.81 | –
COc1c(C2CCN(CCCCNC(=O)c3ccc(-c4ccc(Cl)cc4)c(OCCN(C)C)c3)CC2)ccc2c1CCCC2 [TCMDC-134371] | 101.9 | –
CCc1ccc(NC(=O)c2cccc(CN3CCCN(Cc4ccc(OC)cc4)CC3)c2)cc1 [TCMDC-135990] | -23.52 | –
O=C(Nc1cccc(CN2CCCN(CC3CCCCC3)CC2)c1)c1ccc(Cl)c(Cl)c1 [TCMDC-141818] | -34.63 | –
Cc1nn(-c2cccc(C(F)(F)F)c2)c2sc(C(=O)NC3CCN(C(C)C)CC3)cc12 [TCMDC-125005] | 65.55 | –
COc1cccc(CN2CCCC(OC(c3ccc(F)cc3)c3ccc(F)cc3)C2)c1O (stereo not drawn) [TCMDC-136167] | -3.055 | –
N#Cc1cncc(-c2nc3c(N4CCC(Cc5ccccc5)CC4)cccc3n2C2CCNC2)c1 (stereo not drawn) [TCMDC-133545] | 7.232 | –
O=C(Nc1ccc2c(c1)OCCO2)c1cc(-c2cccnc2)nc2ccc(Cl)cc12 [TCMDC-124362] | -23.33 | –
CCCC(C)C(=O)N1CCOC(COCc2cccc(C(F)(F)F)c2)(c2ccc(Cl)cc2)C1 (stereo not drawn) [TCMDC-141953] | 24.89 | –
O=C(Nc1cccc(CN2CCCN(Cc3cccc(O)c3)CC2)c1)c1ccc2ccccc2c1 [TCMDC-141855] | 21.81 | –
CC(=O)Nc1ccc(OCCCN(Cc2ccccc2OC(F)(F)F)c2ccc(C(F)(F)F)c(C#N)c2)c(Cl)c1 [TCMDC-132789] | 32.58 | –
O=C(Nc1ccc(OC2CCN(Cc3ccc(F)cc3)C2)c(Cl)c1)c1ccc(F)cc1 (stereo not drawn) [TCMDC-133763] | 12.34 | –
